# Measured values as given in the supplement of paper PMC9135407.
# Several values for one entry are separate records, joined by “and”; a condition that tells them apart may be missing. Equal entries are not always repeated. Structures can show the parent of a compound that is named as a salt. The whole screen tested about 5,800 compounds, of which about 620 (11%) showed activity. The list comes from a sample in which actives are over-represented; it also holds similar structures and randomly drawn compounds. A number with no mark means an inactive call.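 Rule for the calls: active = score above a cut-off or among the top three wells of a plate; in these data no inactive exceeds 0.85.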
# Tested on: primary human hepatic stellate cells (donor 1)
# Assay: scaled lipid accumulation score (0 = DMSO-like, 1 = nortriptyline-like); higher = stronger HSC inactivation (lipid re-accumulation), active = hit call of the paper
# Settings: 48 h
# [1] = library stock concentration: 10 mM
# [2] = library stock concentration: 80 uM
# [3] = library stock concentration: 400 uM
# [4] = library stock concentration: 2 mM
# [5] = library stock concentration: 1 mM
# [6] = library stock concentration: 3.33 mM
compound,measurement,setting,value
N=C(N)S/C=C\C(=O)O [ZAPA sulphate],scaled lipid accumulation score,[1],0.011
CC(O)C(=O)O.N (stereo not given),scaled lipid accumulation score,[1],≤ 0
CC(C)S(=O)(=O)Nc1ccc(F)c(C(=O)c2c[nH]c3ncc(-c4cccnc4)cc23)c1F,scaled lipid accumulation score,[2],≤ 0
same,scaled lipid accumulation score,[3],≤ 0
same,scaled lipid accumulation score,[4],≤ 0
same,scaled lipid accumulation score,[1],0.059
CC(C)(CCCCCCCCCCC(C)(C)CC(=O)O)CC(=O)O,scaled lipid accumulation score,[5],0.013
CCCCC/C=C\C/C=C\C/C=C\C/C=C\CCCC(=O)OCC [Arachidonic Acid ethyl ester],scaled lipid accumulation score,[5],≤ 0
CC(C)=CCC/C(C)=C/CC/C(C)=C/CSc1ccccc1C(N)=O [Farnesyl Thiosalicylic Acid Amide],scaled lipid accumulation score,[5],≤ 0
CCCCCCCCCCCCCCCC(=O)OC[C@H](COP(=O)([O-])OCC[N+](C)(C)C)OC(=O)CCCCCCCC(=O)/C=C/C(=O)O,scaled lipid accumulation score,[5],0.026
"Nc1nc2c(nc(Br)n2[C@@H]2O[C@@H]3COP(=O)(O)O[C@H]3[C@H]2O)c(=O)[nH]1 [8-Bromo-cGMP, sodium salt]",scaled lipid accumulation score,[1],0.026
CCCCC/C=C\C[C@@H](O)/C=C/C=C/C=C\[C@@H](O)CCCC(=O)O [Leukotriene B4],scaled lipid accumulation score,library stock concentration: 100 uM,≤ -0.021
NC(CCCP(=O)(O)O)C(=O)O (stereo not drawn) [D(-)-2-Amino-5-phosphonopentanoic acid],scaled lipid accumulation score,[1],0.148
NC(CCCP(=O)(O)O)C(=O)O (stereo not given),scaled lipid accumulation score,[1],0.024
CCCCCCCCc1ccc(-c2ccc(C(=O)O)cc2)cc1,scaled lipid accumulation score,[1],≤ 0 and 0.032
CCCCCCCCc1ccc(CCC(N)(CO)CO)cc1,scaled lipid accumulation score,[5],0.527
CCCCCCCCc1ccc(CCC(N)(CO)CO)cc1.Cl [Fingolimod (FTY720) HCl],scaled lipid accumulation score,[6],1.17 (active)
CCCCCCCCc1ccc(CCC(N)(CO)CO)cc1 [Fingolimod (FTY720) HCl],scaled lipid accumulation score,[1],0.376
CC1(C)CCC(C)(C)c2cc(C3(c4ccc(C(=O)O)cc4)OCCO3)ccc21,scaled lipid accumulation score,[1],≤ -0.001
COCCCC/C(=N\OCCN)c1ccc(C(F)(F)F)cc1.O=C(O)/C=C\C(=O)O [Fluvoxamine maleate],scaled lipid accumulation score,[1],1.13 (active)
COCCCC/C(=N\OCCN)c1ccc(C(F)(F)F)cc1 [Fluvoxamine maleate],scaled lipid accumulation score,,0.592
same,scaled lipid accumulation score,[6],0.347
same,scaled lipid accumulation score,[1],0.81 and 0.545
COCCCC/C(=N\OCCN)c1ccc(C(F)(F)F)cc1 [Fluvoxamine],scaled lipid accumulation score,[1],0.69
COCCCCCCCCCCCC(=O)O [12-Methoxydodecanoic acid],scaled lipid accumulation score,[5],≤ -0.021
CCCCC[C@H](O)/C=C/[C@@H]1[C@@H](C/C=C\CCCC(=O)O)[C@H](O)C[C@H]1O [Prostaglandin F2.beta.],scaled lipid accumulation score,[5],≤ 0
CCCCC[C@H](O)/C=C/[C@@H]1[C@@H](C/C=C\CCCC(=O)O)[C@H](O)C[C@H]1O [Prostaglandin F2.beta. (tromethamine salt)],scaled lipid accumulation score,[5],≤ 0
"CCCCC[C@H](O)/C=C/[C@@H]1[C@@H](C/C=C\CCCC(=O)O)[C@H](O)C[C@H]1O [9b,11a-Prostaglandin F2]",scaled lipid accumulation score,[5],≤ -0.021
CSc1ccc2c(c1)C(N1CCN(C)CC1)Cc1ccccc1S2 (stereo not given) [Methiothepin maleate],scaled lipid accumulation score,,0.829
CSc1ccc2c(c1)C(N1CCN(C)CC1)Cc1ccccc1S2 (stereo not given) [Methiothepin mesylate],scaled lipid accumulation score,[1],0.774
CSc1ccc2c(c1)C(N1CCN(C)CC1)Cc1ccccc1S2.O=C(O)/C=C\C(=O)O (stereo not given) [Methiothepin maleate],scaled lipid accumulation score,[1],1.41 (active)
CCCCCC(O)C=CC1C(O)CC(=O)C1CC=CCCCC(=O)O (stereo not given) [8-iso Prostaglandin E2],scaled lipid accumulation score,[5],≤ 0
CO[C@H]1C[C@H](O[C@H]2[C@H](C)O[C@@H](O[C@@H]3/C(C)=C/C[C@@H]4C[C@@H](C[C@]5(C=C[C@H](C)[C@@H](C6CCCCC6)O5)O4)OC(=O)[C@@H]4C=C(C)[C@@H](O)[C@H]5OC/C(=C\C=C\[C@@H]3C)[C@]54O)C[C@@H]2OC)O[C@@H](C)[C@@H]1O,scaled lipid accumulation score,[1],0.081
"CCCCC[C@H](O)CC[C@H]1[C@H](O)CC(=O)[C@@H]1CCCCCCC(=O)O [13,14-Dihydro-PGE1]",scaled lipid accumulation score,[5],≤ -0.021
Cc1cn(-c2cc(NC(=O)c3ccc(C)c(Nc4nccc(-c5cccnc5)n4)c3)cc(C(F)(F)F)c2)cn1 [Nilotinib (AMN-107)],scaled lipid accumulation score,[6],0.438
same,scaled lipid accumulation score,[1],0.668
"Cc1cn(-c2cc(NC(=O)c3ccc(C)c(Nc4nccc(-c5cccnc5)n4)c3)cc(C(F)(F)F)c2)cn1 [Nilotinib (AMN107, Tasigna) (2 mM)]",scaled lipid accumulation score,[4],≤ -0.005
CNc1nccc(-c2cccnc2Oc2cc(C(=O)Nc3cccc(C(F)(F)F)c3)ccc2C)n1 [listing 1 of 2 here],scaled lipid accumulation score,[1],1.13 (active)
"Cc1cn(-c2cc(NC(=O)c3ccc(C)c(Nc4nccc(-c5cccnc5)n4)c3)cc(C(F)(F)F)c2)cn1 [Nilotinib (AMN107, Tasigna) (10 mM)]",scaled lipid accumulation score,[1],0.552
"Cc1cn(-c2cc(NC(=O)c3ccc(C)c(Nc4nccc(-c5cccnc5)n4)c3)cc(C(F)(F)F)c2)cn1 [Nilotinib (AMN107, Tasigna) (0.4 mM)]",scaled lipid accumulation score,[3],0.053
CNc1nccc(-c2cccnc2Oc2cc(C(=O)Nc3cccc(C(F)(F)F)c3)ccc2C)n1 [listing 2 of 2 here],scaled lipid accumulation score,[3],≤ -0.005
same,scaled lipid accumulation score,[4],≤ -0.005
Cc1cn(-c2cc(NC(=O)c3ccc(C)c(Nc4nccc(-c5cccnc5)n4)c3)cc(C(F)(F)F)c2)cn1,scaled lipid accumulation score,[2],≤ -0.009
same,scaled lipid accumulation score,[3],0.035
same,scaled lipid accumulation score,[4],≤ -0.009
same,scaled lipid accumulation score,[1],≤ -0.008
O=C(O)CCCCC1CCSS1 (racemic) [DL-.alpha.-Lipoic Acid],scaled lipid accumulation score,[5],≤ 0
C[C@H]1C[C@H]2[C@@H]3CCC4=CC(=O)C=C[C@]4(C)[C@@]3(F)[C@@H](O)C[C@]2(C)[C@@]1(O)C(=O)COP(=O)(O)O,scaled lipid accumulation score,[1],≤ 0
CCOc1cc(N2CCC(O)CC2)ccc1Nc1ncc2c(n1)N(C)c1ccccc1C(=O)N2C,scaled lipid accumulation score,[2],≤ -0.009
same,scaled lipid accumulation score,[3],0.026
same,scaled lipid accumulation score,[4],≤ -0.009
same,scaled lipid accumulation score,[6],≤ -0.009
same,scaled lipid accumulation score,[1],0.473 and 0.012
CC[C@@H]1C(=O)N(C)c2cnc(Nc3ccc(C(=O)NC4CCN(C)CC4)cc3OC)nc2N1C1CCCC1 [listing 1 of 2 here],scaled lipid accumulation score,[3],1.02 (active)
CC[C@@H]1C(=O)N(C)c2cnc(Nc3ccc(C(=O)N[C@H]4CC[C@H](N5CCN(CC6CC6)CC5)CC4)cc3OC)nc2N1C(C)C [Volasertib] [listing 1 of 2 here],scaled lipid accumulation score,[2],0.154
same,scaled lipid accumulation score,[3],0.358
same,scaled lipid accumulation score,[4],0.451
CC[C@@H]1C(=O)N(C)c2cnc(Nc3ccc(C(=O)N[C@H]4CC[C@H](N5CCN(CC6CC6)CC5)CC4)cc3OC)nc2N1C(C)C [Volasertib (BI 6727)],scaled lipid accumulation score,[6],0.97 (active)
same,scaled lipid accumulation score,[1],0.916 (active)
CC[C@@H]1C(=O)N(C)c2cnc(Nc3ccc(C(=O)N[C@H]4CC[C@H](N5CCN(CC6CC6)CC5)CC4)cc3OC)nc2N1C(C)C [Volasertib] [listing 2 of 2 here],scaled lipid accumulation score,[1],1.17 (active)
COc1cc(C(=O)NC2CCN(C)CC2)ccc1Nc1ncc2c(n1)N(C1CCCC1)C(C)CC(=O)N2C (stereo not given),scaled lipid accumulation score,[2],≤ 0
same,scaled lipid accumulation score,[3],≤ 0
same,scaled lipid accumulation score,[4],0.177
same,scaled lipid accumulation score,[1],0.428
CC(C)CCN1c2nc(Nc3cc(F)c(O)c(F)c3)ncc2N(C)C(=O)C1C (stereo not given),scaled lipid accumulation score,[2],≤ -0.001
same,scaled lipid accumulation score,[3],≤ -0.001 and ≤ -0.005
same,scaled lipid accumulation score,[4],≤ -0.001 and 0.123
same,scaled lipid accumulation score,[6],≤ 0
same,scaled lipid accumulation score,[1],≤ 0 and ≤ -0.001 and 0.36
COc1cc(C(=O)NC2CCN(C)CC2)ccc1Nc1ncc2c(n1)N(C1CCCC1)CC(F)(F)C(=O)N2C,scaled lipid accumulation score,[6],0.271
same,scaled lipid accumulation score,[1],0.722
COc1cc(C(=O)NC2CCN(C)CC2)ccc1Nc1ncc2c(n1)N(C1CCCC1)CCC(=O)N2C(C)C [listing 1 of 2 here],scaled lipid accumulation score,[2],≤ 0
same,scaled lipid accumulation score,[3],≤ 0
same,scaled lipid accumulation score,[4],0.132
CC[C@@H]1C(=O)N(C)c2cnc(Nc3ccc(C(=O)NC4CCN(C)CC4)cc3OC)nc2N1C1CCCC1 [listing 2 of 2 here],scaled lipid accumulation score,[2],0.007
same,scaled lipid accumulation score,[3],0.527
same,scaled lipid accumulation score,[4],0.722 and 0.628
same,scaled lipid accumulation score,[6],0.569
same,scaled lipid accumulation score,[1],0.749 and 0.538 and 0.259
COc1cc(C(=O)NC2CCN(C)CC2)ccc1Nc1ncc2c(n1)N(C1CCCC1)CCC(=O)N2C(C)C [listing 2 of 2 here],scaled lipid accumulation score,[1],0.868 (active)
